Experimental data from PubChem BioAssay AID651658 (Broad Institute, 2012).
The whole screen tested about 340,000 compounds, of which about 5,100 (1.5%) were called active.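 The calls were made as follows: active = mean Tm shift, scaled 0 neutral to 100 positive control, at about 1.3% or above, every replicate too (limit read from the data); inconclusive = no clear call, values can overlap the other calls; inactive = the rest.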 The full list was thinned out, with actives kept by preference.

Target: Fibroblast growth factor 22 (Homo sapiens) (UniProt Q9HCT0)
Sequence (Q9HCT0 whole entry, looked up): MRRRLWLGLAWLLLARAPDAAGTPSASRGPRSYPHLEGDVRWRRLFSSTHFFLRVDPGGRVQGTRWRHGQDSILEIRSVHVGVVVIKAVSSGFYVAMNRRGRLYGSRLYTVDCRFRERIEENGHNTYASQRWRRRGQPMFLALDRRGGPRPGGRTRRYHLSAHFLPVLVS
Assay: binders of human FGF22 protein, primary screen, FGF22 synaptogenesis inhibitor project, biophysical, thermal shift, single point (AID 651658)
Details: recombinant FGF22 thermal shift, SYPRO orange fluorescence; at 9.99 µM; hits give high values; percent of sucrose octasulfate shift, DMSO zero

SMILES	activity (Tm shift, normalised)
CCOc1ccc(CCNC(=O)Nc2ccccc2)cc1OCC	-0.025% (inactive)
CCCCn1c(N)c(N(CC)C(=O)/C=C/c2ccco2)c(=O)[nH]c1=O	0.345% (inactive)
Cc1ccc2[nH]c(=O)c(CC(=O)O)c(-c3ccccc3)c2c1	-0.089% (inactive)
O=C(Nc1ccccc1)Nc1nc2ccccc2s1	43.2% (active)
Cc1oc(-c2ccccc2F)nc1CS(=O)CC(=O)NCCN1CCCCC1C (configuration not stated)	-0.146% (inactive)
Cc1noc(C)c1S(=O)(=O)Nc1ccc2c(c1)CC(=O)N([C@@H](C)CO)C[C@@H](C)[C@H](CN(C)C)O2	-0.289% (inactive)
C=CCc1ccc(OCC(O)CN2CCN(Cc3ccccc3)CC2)c(OC)c1 (configuration not stated)	43.3% (active)
COc1ccccc1C1CCN(c2ccc([N+](=O)[O-])cn2)CC1	0.136% (inactive)
O=C(CCSc1ccccc1)N1CCN(c2ccccc2F)CC1	0.121% (inactive)
CC1CCCN(CC(O)COCc2ccccc2)C1 (configuration not stated)	43.5% (active)
C[C@@H]1CN([C@H](C)CO)C(=O)c2cc(NC(=O)c3ccncc3)ccc2O[C@@H]1CN(C)C(=O)Nc1ccc(F)cc1	-0.074% (inactive)
N#Cc1cccc(Nc2c3c(nc4ccccc24)CCCC3)c1	0.042% (inactive)
O=C(NC1CCCCC1)N1CC2(C1)[C@H](c1ccccc1)[C@@H](CO)N2S(=O)(=O)Cc1ccccc1	-0.24% (inactive)
CCC(=O)Nc1ccc(C(=O)N2CCN(C(=O)c3ccco3)CC2)cc1	44.4% (active)
CC(C)C(C(=O)NCc1ccco1)N(CC1CCCO1)C(=O)CNS(=O)(=O)c1ccc(F)cc1 (configuration not stated)	-0.278% (inactive)
C[C@H](O)C#Cc1cnc2c(c1)C(=O)N([C@H](C)CO)C[C@@H](C)[C@H](CN(C)CC1CCCCC1)O2	-0.028% (inactive)
CS(=O)(=O)N1[C@H](CO)[C@H](c2ccccc2)C12CN(C(=O)C1CC1)C2	-0.066% (inactive)
Cc1ccc(C(=O)C[n+]2cc(-c3ccccc3)n3c2CCCCC3)cc1	44.4% (active)
O=C(CN1CCCCCC1)Nc1ccc(Br)cc1[N+](=O)[O-]	-0.021% (inactive)
COc1cccc(NC(=O)N2C3CCCC2CC(NC(C)=O)C3)c1 (configuration not stated)	0.301% (inactive)
CCC(=O)N1CCCCN2[C@H](CO)[C@@H](c3ccc(-c4cccnc4)cc3)[C@H]2C1	0.191% (inactive)
C/C=C/c1ccc([C@@H]2[C@@H](CO)N(C(=O)c3ccccc3)C23CN(C(C)=O)C3)cc1	-0.191% (inactive)
